Values joined by “and” are separate entries in the source; they are usually repeats but may differ in a detail not shown here. Identical values can stand only once. Some compounds were tested as several samples or in several runs, with calls that do not always agree. Active and inactive are the calls of the source. How the source made its calls: active means hit-call score of the fitted dose curve at least 0.9, where 1 is the maximum; inactive means score below 0.9.
Assays:
[1] = molecular target: Hypoxia-inducible factor 1-alpha (Homo sapiens) (UniProt Q16665); assay: ATG_HIF1a_CIS: Attagene CIS-FACTORIAL HepG2 Assay for human Hypoxia Inducible Factor 1 (HIF1A) (AID 2282951); conditions: HepG2 Attagene cis-factorial HIF1a reporter transcription; actives raise or lower the signal
Method in brief: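 In this multiplexed cell assay, HepG2 cells bearing transfected cis reporters are dosed for 24 h and reporter mRNA is read by RT-PCR plus capillary electrophoresis; signal increases and decreases are both scored against DMSO.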

[2] = molecular target: Hepatocyte nuclear factor 6 (Homo sapiens) (UniProt Q9UBC0); assay: ATG_HNF6_CIS: Attagene CIS-FACTORIAL HepG2 Assay for human Hepatocyte Nuclear Factor 6 (HNF6) (AID 2282952); conditions: HepG2 Attagene cis-factorial HNF6 reporter transcription; actives raise or lower the signal
Method in brief: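 Activity values derive from bidirectional fitting against DMSO of reporter mRNA levels, measured by capillary electrophoresis of labelled RT-PCR products from HepG2 cells exposed 24 h.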

[3] = molecular target: Heat shock factor protein 1 (Homo sapiens) (UniProt Q00613); assay: ATG_HSE_CIS: Attagene CIS-FACTORIAL HepG2 Assay for human Heat Shock Transcription Factor 1 (HSE) (AID 2282953); conditions: HepG2 HSE cis-reporter, Attagene RNA transcription; actives raise or lower the signal
Method in brief: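 Liver-derived HepG2 cells carry transiently introduced multiple reporter units governed by cis promoters. Reporter RNA measured 24 h post-dose through reverse transcription, PCR amplification, fluorescent labelling and capillary electrophoresis, normalised to DMSO.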

[4] = ATG_MRE_CIS: Attagene CIS-FACTORIAL HepG2 Assay for human Metal Responsive Element (MRE) (AID 2282954); conditions: HepG2 MRE cis-reporter transcription, Attagene multiplex; actives raise or lower the signal
Method in brief: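 Endogenous MRE-dependent transcription read as reporter mRNA in transiently transfected human HepG2 cells at 24 h. RNA reverse-transcribed, PCR-amplified, labelled and resolved by capillary electrophoresis; gain or loss relative to DMSO.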

[5] = ATG_PBREM_CIS: Attagene CIS-FACTORIAL HepG2 Assay for human Phenobarbital-responsive Enhancer Module (PBREM) (AID 2282955); conditions: HepG2 PBREM cis-reporter, Attagene multiplexed transcription; actives raise or lower the signal
Method in brief: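 After a 24 h incubation with test chemical, transfected HepG2 cells yield total RNA; reporter-specific RT-PCR products are fluorescently labelled, HpaI-digested and resolved by capillary electrophoresis against ROX size standards.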

[6] = molecular target: Paired box protein Pax-6 (Homo sapiens) (UniProt P26367); assay: ATG_Pax6_CIS: Attagene CIS-FACTORIAL HepG2 Assay for human Paired Box 6 (PAX6) (AID 2282956); conditions: HepG2 CIS-FACTORIAL PAX6 reporter transcription, RNA readout; actives raise or lower the signal
Method in brief: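 Fluorescent RT-PCR products separated by capillary electrophoresis report PAX6-linked promoter mRNA in HepG2 cells 24 h post-dose. Curves fitted bidirectionally, DMSO as negative control.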

[7] = ATG_PXRE_CIS: Attagene CIS-FACTORIAL HepG2 Assay for human Pregnane X Receptor Element (PXRE) (AID 2282957); conditions: HepG2 Attagene CIS-FACTORIAL PXRE reporter, mRNA; actives raise or lower the signal
Method in brief: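 Fluorescent capillary electrophoresis of amplified reporter cDNA gave the signal, collected 24 h after dosing HepG2 cells that held transfected cis-element reporter constructs.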

[8] = ATG_PPRE_CIS: Attagene CIS-FACTORIAL HepG2 Assay for human Peroxisome Proliferator-activated Response Element (PPRE) (AID 2282958); conditions: HepG2 PPRE cis-element reporter, Attagene transcription factor profiling; actives raise or lower the signal
Method in brief: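 Multiplexed reporter transcription units under cis-regulatory promoters were transfected into HepG2 cells to capture endogenous factor activity. A 24 h incubation preceded RNA isolation and fluorescent RT-PCR fragment analysis.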

[9] = ATG_RORE_CIS: Attagene CIS-FACTORIAL HepG2 Assay for human RAR-related Orphan Receptor Element (RORE) (AID 2282959); conditions: HepG2 Attagene cis-factorial RORE reporter, mRNA; actives raise or lower the signal
Method in brief: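 Fluorescence intensity of reporter-specific cDNA fragments, separated by capillary electrophoresis, gives the signal. Source: HepG2 liver cells transiently transfected with cis-element reporters and exposed 24 h; DMSO-normalized bidirectional fit.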

[10] = ATG_Sox_CIS: Attagene CIS-FACTORIAL HepG2 Assay for human SRY-box transcription factor (SOX) (AID 2282960); conditions: HepG2 Attagene cis-factorial SOX reporter, mRNA; actives raise or lower the signal
Method in brief: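 After 24 h of chemical treatment, transfected HepG2 reporter cells are lysed for total RNA. Transcript levels come from RT-PCR with labelled primer extension and capillary electrophoresis, analysed bidirectionally versus DMSO.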

Measured: AC50

Hepatocyte nuclear factor 6 (Homo sapiens), sequence (Q9UBC0 whole entry, looked up): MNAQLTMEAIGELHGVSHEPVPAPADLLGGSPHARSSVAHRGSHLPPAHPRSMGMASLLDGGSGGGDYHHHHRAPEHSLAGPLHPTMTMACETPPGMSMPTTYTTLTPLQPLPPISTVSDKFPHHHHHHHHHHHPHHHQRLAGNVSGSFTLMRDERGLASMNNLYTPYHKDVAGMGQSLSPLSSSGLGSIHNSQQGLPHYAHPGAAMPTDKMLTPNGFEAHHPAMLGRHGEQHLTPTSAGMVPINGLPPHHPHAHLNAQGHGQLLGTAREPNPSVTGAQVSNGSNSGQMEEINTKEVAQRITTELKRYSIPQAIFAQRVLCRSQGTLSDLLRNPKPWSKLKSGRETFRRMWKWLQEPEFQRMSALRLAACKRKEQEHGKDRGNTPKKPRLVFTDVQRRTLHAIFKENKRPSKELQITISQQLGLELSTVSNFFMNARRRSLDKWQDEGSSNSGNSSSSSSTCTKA
Heat shock factor protein 1 (Homo sapiens), sequence (Q00613 whole entry, looked up): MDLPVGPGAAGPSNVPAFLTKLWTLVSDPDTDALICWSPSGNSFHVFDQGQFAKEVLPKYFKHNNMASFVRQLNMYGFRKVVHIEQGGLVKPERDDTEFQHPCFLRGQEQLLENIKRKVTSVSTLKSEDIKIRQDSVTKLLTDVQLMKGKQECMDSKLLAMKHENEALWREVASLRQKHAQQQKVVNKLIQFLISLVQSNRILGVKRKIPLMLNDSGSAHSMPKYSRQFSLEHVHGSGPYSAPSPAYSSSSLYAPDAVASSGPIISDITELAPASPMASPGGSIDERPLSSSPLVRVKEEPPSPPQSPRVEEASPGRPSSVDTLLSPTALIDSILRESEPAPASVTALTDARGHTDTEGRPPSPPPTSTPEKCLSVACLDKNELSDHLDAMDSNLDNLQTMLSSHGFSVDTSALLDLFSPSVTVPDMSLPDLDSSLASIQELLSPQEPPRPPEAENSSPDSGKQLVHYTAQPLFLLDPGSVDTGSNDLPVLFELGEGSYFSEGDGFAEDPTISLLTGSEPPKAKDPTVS
Paired box protein Pax-6 (Homo sapiens), sequence (P26367 whole entry, looked up): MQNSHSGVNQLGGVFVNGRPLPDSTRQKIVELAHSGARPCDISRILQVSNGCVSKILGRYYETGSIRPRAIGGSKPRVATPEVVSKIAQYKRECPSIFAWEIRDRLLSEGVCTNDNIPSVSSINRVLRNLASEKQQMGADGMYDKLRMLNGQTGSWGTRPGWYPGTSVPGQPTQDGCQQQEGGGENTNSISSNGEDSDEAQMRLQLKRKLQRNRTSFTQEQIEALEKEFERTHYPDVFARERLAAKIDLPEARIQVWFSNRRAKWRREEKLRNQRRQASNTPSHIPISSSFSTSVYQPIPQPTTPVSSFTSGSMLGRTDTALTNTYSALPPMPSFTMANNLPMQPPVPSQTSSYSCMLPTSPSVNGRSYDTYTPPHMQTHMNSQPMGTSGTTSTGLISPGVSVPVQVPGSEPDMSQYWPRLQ
Hypoxia-inducible factor 1-alpha (Homo sapiens), sequence (Q16665 whole entry, looked up): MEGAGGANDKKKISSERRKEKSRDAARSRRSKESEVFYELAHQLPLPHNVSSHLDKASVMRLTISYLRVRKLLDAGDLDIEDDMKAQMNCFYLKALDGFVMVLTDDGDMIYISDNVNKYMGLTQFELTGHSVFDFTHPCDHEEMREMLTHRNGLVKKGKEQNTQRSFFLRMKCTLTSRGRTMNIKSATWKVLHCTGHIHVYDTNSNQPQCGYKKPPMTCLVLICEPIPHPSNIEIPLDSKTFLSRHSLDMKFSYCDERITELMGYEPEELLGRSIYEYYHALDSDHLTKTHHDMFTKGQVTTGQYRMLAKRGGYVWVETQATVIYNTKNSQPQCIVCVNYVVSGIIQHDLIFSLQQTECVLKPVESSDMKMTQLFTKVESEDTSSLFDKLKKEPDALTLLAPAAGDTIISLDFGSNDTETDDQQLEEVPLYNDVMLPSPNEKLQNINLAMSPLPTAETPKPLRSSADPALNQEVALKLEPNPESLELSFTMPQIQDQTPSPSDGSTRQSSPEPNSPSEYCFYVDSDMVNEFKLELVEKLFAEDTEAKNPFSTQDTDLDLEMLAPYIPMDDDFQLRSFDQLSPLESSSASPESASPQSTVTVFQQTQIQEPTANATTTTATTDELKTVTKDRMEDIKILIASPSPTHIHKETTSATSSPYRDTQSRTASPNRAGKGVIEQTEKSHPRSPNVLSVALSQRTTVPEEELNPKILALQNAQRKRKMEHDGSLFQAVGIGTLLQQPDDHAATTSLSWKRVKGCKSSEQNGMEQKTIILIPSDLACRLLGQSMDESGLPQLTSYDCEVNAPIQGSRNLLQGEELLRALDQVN

O=C(NCO)NCO
active: [7] 27.2 µM
inactive: all other assays above

Clc1ccc(C2(Cn3cncn3)CC(Br)CO2)c(Cl)c1 (configuration not stated)
active: [1] 26 µM | [3] 177 µM | [4] 145 µM | [5] 6.34 µM | [7] 1.23 µM | [8] 99.5 µM | [9] 70.7 µM
inactive: [2] | [6] | [10]

O=CC=O
active: [7] 4.55 µM
inactive: all other assays above

CCC(=O)C(CC(C)N(C)C)(c1ccccc1)c1ccccc1 (configuration not stated)
active: [7] 18.6 µM
inactive: all other assays above

CC1(C)Cc2cccc(O)c2O1
active: [7] 7.98 µM
not listed: [8]
inactive: all other assays above

CCN(CC)C(=O)Cl
inactive: all assays above

O=[N+]([O-])c1ccc(O)c([N+](=O)[O-])c1
not listed: [8]
inactive: all other assays above

CCCCCCCCc1ccc(O)cc1
not listed: [9] | [10]
inactive: all other assays above

COP(=O)(OC)OC
active: [7] 32.7 µM
not listed: [9]
inactive: all other assays above

CCC(=O)c1ccccc1
not listed: [9] | [10]
inactive: all other assays above

CC1CN1P(=O)(N1CC1C)N1CC1C (configuration not stated)
not listed: [8]
inactive: all other assays above

CC(=O)[O][Hg][c]1ccccc1
active: [4] 5.86 µM | [7] 3.71 µM | [9] 3.71 µM
not listed: [10]
inactive: all other assays above

ClC1=C(Cl)[C@]2(Cl)[C@@H]3[C@@H](Cl)[C@@H](Cl)C[C@@H]3[C@@]1(Cl)C2(Cl)Cl
inactive: all assays above

CCOC(=O)Nc1cccc(OC(=O)Nc2ccccc2)c1
active: [7] 100 µM
not listed: [9]
inactive: all other assays above

O=C(O)C(F)(F)C(F)(F)C(F)(F)C(F)(F)C(F)(F)C(F)(F)C(F)(F)C(F)(F)C(F)(F)C(F)(F)F
active: [1] 23.2 µM | [3] 14.9 µM | [4] 23.2 µM and 15.5 µM | [5] 70.8 µM | [6] 30.8 µM | [7] 62 µM | [9] 24.2 µM | [10] 58.4 µM
inactive: [1] | [2] | [3] | [5] | [6] | [7] | [9] | [10]

C(=NC1CCCCC1)=NC1CCCCC1
active: [4] 33.4 µM | [5] 8.4 µM | [8] 2.46 µM
not listed: [9]
inactive: all other assays above

COP(=S)(OC)Oc1ccc(Sc2ccc(OP(=S)(OC)OC)cc2)cc1
active: [1] 39.3 µM | [3] 27 µM | [4] 57.7 µM | [5] 8.08 µM | [6] 49.2 µM | [7] 2.83 µM
inactive: [2] | [8] | [10]

OCC(O)CCl (configuration not stated)
not listed: [9]
inactive: all other assays above

Cc1ccc(N)cc1Cl
not listed: [8] | [10]
inactive: all other assays above

O=C1C2(Cl)C3(Cl)C4(Cl)C(Cl)(Cl)C5(Cl)C3(Cl)C1(Cl)C5(Cl)C24Cl (configuration not stated)
inactive: [1] | [2] | [3] | [4] | [5] | [8] | [9] | [10]
active: [2] 11.1 µM | [3] 16.7 µM | [4] 3.57 µM and 16.2 µM | [5] 16 µM | [8] 14 µM | [10] 5.49 µM and 15.5 µM

ClCC(Cl)CCl
not listed: [8] | [9]
inactive: all other assays above

O=C1CCCN1
not listed: [9]
inactive: all other assays above

— PubChem BioAssay (EPA / NIEHS)
